The panel holds about 83,000 compounds, 20% with a hit somewhere; the sample as a whole holds those more often.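 Plates (96-well) were seeded with cells, treated with compound at one concentration, and incubated for 48 hours before percent growth was determined.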 The source made the active and inactive calls.
These compounds were tested on SR leukemia (assay: NCI-60 one-dose screen, 48 h (100 = growth as untreated, 0 = no growth, -100 = all killed)). Conditions: 10 µM unless noted.
Protocol: Growth inhibition of the SR human tumor cell line is measured as a screen for anti-cancer activity. Cells are grown in 96 well plates and exposed to the test compound for 48 hours. Compounds are tested at a single concentration, which is 10^-5 M for most compounds. The reported endpoint is percent growth (GI% or GIPRCNT), where numbers from 0 - 100% represent growth inhibition, and numbers from -100% - 0 represent cell death. For example, a value of 40 represents 60% growth inhibition. A value of 0 means no net growth occurred over the course of the experiment. A value of -40 indicates 40% of cells at the beginning of the experiment died by the end of the experiment. A value of -100 means all cells are dead at the end of the experiment.
NCI-60 Human Tumor Cell Lines Screen was performed using the standard one-dose NCI protocol, which is described in more detail at https://dtp.cancer.gov/discovery_development/nci-60/default.htm.
Compounds with GIPRCNT values below 10 were considered active. Activity score was based on GIPRCNT using the following formula: […]
Score is 0 for GIPRCNT values of 100 or above, 50 for GIPRCNT values of 0, and 100 for GIPRCNT values of -100.
With COc1ccc2nc3nc4ccc[nH]c4cc3c2c1 the growth was 43.6% (inactive).
COc1ccc(/C=C/C(=O)Nc2ncnc3nc[nH]c23)cc1 was tested, and the growth was 73.4% (inactive).
C#CCN(CCCOc1ccc(Cl)cc1Cl)CCCSC(=O)CCCCCN1/C(=C\C=C2/CCCC(/C=C/C3=[N+](CCCCCC(=O)[O-])c4ccccc4C3(C)C)=C2Cl)C(C)(C)c2ccccc21 was tested, and the growth was -16.2% (active).
COc1cccc(NC(=O)Nc2ccc(Nc3ncnc4[nH]c(C)c(C)c34)cc2)c1 was tested, and the growth was 91.1% (inactive).
In the case of COc1ccc2[nH]c(=O)c(/C=C/C(=O)/C=C/c3ccc(O)c(OC)c3)cc2c1, the growth was 1.27% (active).
With CCOCCc1c(O)nc(SC)[nH]c1=O the growth was 112% (inactive).
O=C1CCC23OC(c4ccccc4N12)C(O)C(O)C3O (stereo not given) was tested, and the growth was 112% (inactive).
In the case of CC1(C)[C@@H](O)CC[C@]2(C)[C@H]3CC[C@@H]4[C@H]5[C@H](c6cn(-c7ccccc7)nn6)CC[C@]5(CO)CC[C@@]4(C)[C@]3(C)CC[C@@H]12, the growth was 64.7% (inactive).
For CSc1cccc(NC(=O)Nc2nc3c(C)cccc3s2)c1, the growth was 83.7% (inactive).
In the case of CC(=O)Oc1c2c(nc3c1c1ccccc1n3Cc1ccccc1)-c1ccccc1C2, the growth was 86.2% (inactive).
In the case of CCOCc1nc2ccccc2c(=O)[nH]1, the growth was 103% (inactive).
With CC(=O)OCC1OC(OC2C(COC(C)=O)OC(OCCC[S-])C(OC(C)=O)C2OC(C)=O)C(OC(C)=O)C(OC(C)=O)C1OC(C)=O.[Au+].c1ccc(CN2[CH-]N(Cc3ccccc3)C(c3ccccc3)=C2c2ccccc2)cc1 (stereo not given) the growth was 11% (inactive).
In the case of O=c1[nH]c(-c2cccc(F)c2)cc2cc(F)ccc12, the growth was 22.5% (inactive).
In the case of O=c1c2ccccc2oc2ccc(OCCCCCN3CCCCCC3)cc12, the growth was 46.9% (inactive).
O=C(CCl)N1CCCc2ccccc21 was tested, and the growth was 101% (inactive).
For CCn1cc(C(=O)O)c(=O)c2cc(F)c(N3CCN(CC(=O)Nc4ccc(/C(C)=N/OC)cc4)CC3)cc21, the growth was 82.6% (inactive).
With C=C(C)[C@@H]1CC[C@]2(C(=O)OCCOCCOCC[P+](c3ccccc3)(c3ccccc3)c3ccccc3)CC[C@]3(C)[C@H](CC[C@@H]4[C@@]5(C)CC[C@H](C)C(C)(C)[C@@H]5CC[C@]43C)[C@@H]12 the growth was -56.8% (active).
For CNCc1cccc2c1OCCOCCOCCN(CCN1CCOCC1)S(=O)(=O)c1ccc(cc1)-c1cnc(N)c(n1)C(=O)N2, the growth was 7.93% (active).
For COc1cc2nc3c(=O)n(-c4ccc(C#N)cc4)cnn3c(=O)c2cc1OC, the growth was 94.1% (inactive).
Cc1nc2sc(C(=O)Nc3ccccc3)c(N)c2cc1C(C)O (stereo not given) was tested, and the growth was 11.7% (inactive).
In the case of C#C[C@@]1(O)[C@@H](CO)O[C@@H](n2cc(-c3ccco3)c3c(N)ncnc32)[C@@H]1O, the growth was 94.4% (inactive).
O=C(/C(=C/c1ccc([N+](=O)[O-])cc1)SCc1ccccc1)c1ccc(Cl)cc1 was tested, and the growth was -1.55% (active).
COc1ccc(-c2[nH]c3ccc(OC)cc3c2C=C(C#N)C#N)cc1 was tested, and the growth was -3.05% (active).
With COc1cc(C2=NN(c3ccccc3)C(c3cccc(Nc4ccnc5cc(C(F)(F)F)ccc45)c3)C2)cc(OC)c1OC (stereo not given) the growth was 56.9% (inactive).
COc1cc(C2=NN(C=O)C(c3cccc(Nc4ccnc5cc(C(F)(F)F)ccc45)c3)C2)cc(OC)c1OC (stereo not given) was tested, and the growth was 32.3% (inactive).
For COc1ccc(C(=O)c2cc(F)c(F)c(OC)c2F)cc1OC(=O)CCl, the growth was 20.8% (inactive).
COc1ccc2nc(-c3ccc(Cl)cc3)cc(-c3nnc(SCC(=O)Nc4ccc(/C(C)=N\O)cc4)o3)c2c1 was tested, and the growth was 6.61% (active).
For O=C(Nc1ccc(S(=O)(=O)NC2CCCCCC2)cc1)C(c1ccccc1)S(=O)(=O)c1ccc(F)cc1 (stereo not given), the growth was -0.97% (active).
For CCO/C=N/S(=O)(=O)c1cc2c(cc1Cl)NC=NS2(=O)=O, the growth was 108% (inactive).
With Cc1nccc2c3ccc(OCc4cn(-c5ccc(Br)cc5)nn4)cc3n(CC(C)C)c12 the growth was -13.9% (active).
With O=C1C(=O)c2c(nc3ccc(Br)cn23)-c2ccccc21 the growth was -27.6% (active).
With Cc1[nH]c2ncnc(Oc3ccc(NC(=O)Nc4ccc(Cl)c(C(F)(F)F)c4)cc3)c2c1C the growth was 9.11% (active).
In the case of CC1=C(CCCOC(=O)NCCCl)C2=C(C)C3(CC3)[C@@](C)(O)C(=O)C2=C1, the growth was 82.9% (inactive).
CNc1cccc2c1C(=O)c1cccc(N)c1C2=O was tested, and the growth was 9.01% (active).
N#Cc1ccc(C2C3=C(CCCC3=O)OC3=C2C(=O)c2ccccc2C3=O)cc1 (stereo not given) was tested, and the growth was 60.9% (inactive).
For O=c1nc(-c2ccccc2)c2cc(-c3ccc(N4CCCC4)nc3)ccc2[nH]1, the growth was 18.2% (inactive).
With Nn1c(SCC(=O)Nc2ccc(Cl)cc2)nnc1-c1cc(F)c(Cl)cc1Cl the growth was 56.5% (inactive).
With OCCNc1nc(NCCO)nc(Nc2ccc(C3=NN(c4cc(Cl)cc(Cl)c4)C(c4ccc(C(F)(F)F)cc4)C3)cc2)n1 (stereo not given) the growth was 4.83% (active).
NC(N)=NC(N)=Nc1cc2ccccc2c2ccccc12 was tested, and the growth was -2.98% (active).
CCCCCOC(=O)c1ccccc1O was tested, and the growth was 85.1% (inactive).
